{
  "source": "the supplement of paper PMC6555819",
  "data": [
    {"test_system": "RXRa homodimer (NR concentration 180 nM)", "test": "PBM binding z-score (relative to random genomic background probes); higher = stronger binding; sequences stand for … in GC…GCGATTGACAGCGTAGAATGAAGG", "procedure,_shortened": "(§1)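 For binding z-scores, the reference was random background probes on custom Agilent 4×180K protein-binding microarrays. These arrays were incubated 1 h with ligand-free nuclear receptor dimers in PBS pH 7.4, 2% milk, 0.02% Triton X-100, 1 mM DTT, 0.2 mg/mL BSA and 0.4 mg/ml salmon testes DNA. Fluorescence was scanned after antibody detection of each partner (one per run) and regression-normalized.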", "values": [
      {"sequence": "TAGCCTAGGTCATTCAGGGGCCAATATAGAAAGC", "PBM binding z-score": 3.15},
      {"sequence": "CGAACTAGGTCAGGGACAGTGAATCTCCGCACGC", "PBM binding z-score": 1.47},
      {"sequence": "CCTGCTAGGTCATGGTCAGCTATTCTACAGTATG", "PBM binding z-score": 2.65},
      {"sequence": "GCTCGGAGGAAAAGGTCAGAGCTTTGTCCGTAGA", "PBM binding z-score": 4.74},
      {"sequence": "ATACCAAGGTGATCGTGAGGTCGTAGATACTAAC", "PBM binding z-score": 1.76},
      {"sequence": "CCGAGTAGGTTATGTGGCATTCAGGCAACGGTGA", "PBM binding z-score": 0.208},
      {"sequence": "CGTAGTTGGTCAAGGTCACACACGCTATAGGTAC", "PBM binding z-score": 4.06},
      {"sequence": "CCTTACGGGTCACTGACAGGTTATAGTATTTGGA", "PBM binding z-score": 5.18},
      {"sequence": "ATATGTAGGTAAGCTGGGGTCATTCAGACTAGGC", "PBM binding z-score": 5.36},
      {"sequence": "TCGAGTAGCTTAGTCGGGGCATTCAGCCAACATA", "PBM binding z-score": -0.559},
      {"sequence": "ATCTCTAGGTAACCTAGTTCAGTGAATGCCGAAC", "PBM binding z-score": 0.722},
      {"sequence": "TCATATAGGTAAAAAGGTGAAAGTCCGTAAGTTA", "PBM binding z-score": 2.42},
      {"sequence": "CCTACTGGGCCAAGGTCATTGATCAGTCAAAGCA", "PBM binding z-score": 3.08},
      {"sequence": "TAGCCTAGGTCATGCGGGCCAGTACAGTGTCGGC", "PBM binding z-score": 3.08},
      {"sequence": "AGAACGAGGGCAATGAGTTGATAGGACGGGTGGC", "PBM binding z-score": 0.869},
      {"sequence": "GATACAGGGTCAAGGCCAGAGTCCGCGTATTGAT", "PBM binding z-score": 5.5},
      {"sequence": "TCTTGTAGAGCAAGCAGGTTAAGAAAGCCTGAGT", "PBM binding z-score": -0.0799},
      {"sequence": "ACAAACAGGTGATGAAGGTAACTCAGGCTATCAT", "PBM binding z-score": 0.602},
      {"sequence": "GTACCCAGGTGAATAGGTCGTTGATGAGTAGGCG", "PBM binding z-score": 1.18},
      {"sequence": "TCTGCTAGGTCGACGATGGTCAGCTAATCTGCTA", "PBM binding z-score": 0.321},
      {"sequence": "ATCTCTAGGTAAATATAGTTCAGTGAATGCAAAT", "PBM binding z-score": 0.623},
      {"sequence": "CAAACTAGGTCATGGTCAAAGTCGGTTTGTGCCA", "PBM binding z-score": 3.08},
      {"sequence": "CAAACTAGGCCAAAGGTCAAAGTCGAGCCAACCA", "PBM binding z-score": 7.49},
      {"sequence": "ATCTCTAGGTAATAGTTCAGTGAATCCCGAGGAT", "PBM binding z-score": 0.482},
      {"sequence": "CCTGCTAGGTCATGGTCAGCTACTCTACAGTATG", "PBM binding z-score": 2.51},
      {"sequence": "TAGCCTAGGTCATGGGCCGGTATACCACGCGAAC", "PBM binding z-score": 3.4},
      {"sequence": "TAGCCTAGGTCAGTTCGGGCCAGTATACGCTATA", "PBM binding z-score": 0.716},
      {"sequence": "GTAACGAGGGCATTCGAGTTGATAGCATGGCGAT", "PBM binding z-score": 0.914},
      {"sequence": "TGTCAAAGTTCAAAGGTAACATAAGTATCCACAC", "PBM binding z-score": 6.86},
      {"sequence": "ACTAGCAGGCCAAGGGTCCCTCAAGATTAGTCCG", "PBM binding z-score": -0.0168},
      {"sequence": "CCTTGTTGGTCAAGGTCACACACGCTATAGGTAC", "PBM binding z-score": 4.51},
      {"sequence": "AGTCAAAGTTCATCTACGTAACGTAAGATATGCT", "PBM binding z-score": 4.55},
      {"sequence": "GCATATAGGTAATACAAGGTGAAAGGCCGATTGT", "PBM binding z-score": 0.895},
      {"sequence": "ACAGACAGGTGAGTGAAGGTAACTCTGCTGGACG", "PBM binding z-score": 0.622},
      {"sequence": "TCTTGTAGATCAGCATGTTAAGAAAGCTGGCCAA", "PBM binding z-score": -0.151},
      {"sequence": "CTAGACAGGTGAGAAGGTAACTCAGCCTCGATTA", "PBM binding z-score": 0.228},
      {"sequence": "GCTGCTAGGTCAGGTTGGTCATCTAACGGGTACG", "PBM binding z-score": 1.18},
      {"sequence": "GCGACTGGGGCAAAGCAGGTTACGATAAGGTTGG", "PBM binding z-score": 0.354},
      {"sequence": "TCGAGTAGGTTACCAATGGGGCAGTCAGCTTTCT", "PBM binding z-score": 0.404},
      {"sequence": "CAAACTAGGTCACCGGAAGGTCAAACTCCGCATG", "PBM binding z-score": 6.33}
    ]},
    {"test_system": "THRa:RXRa (NR concentration 90 nM, RXRa partner concentration 90 nM)", "test": "PBM binding z-score (relative to random genomic background probes); higher = stronger binding; sequences stand for … in GC…GCGATTGACAGCGTAGAATGAAGG", "procedure,_shortened": "as §1", "values": [
      {"sequence": "TAGCCTAGGTCATTCAGGGGCCAATATAGAAAGC", "PBM binding z-score": 3.85},
      {"sequence": "CGAACTAGGTCAGGGACAGTGAATCTCCGCACGC", "PBM binding z-score": 2.23},
      {"sequence": "CCTGCTAGGTCATGGTCAGCTATTCTACAGTATG", "PBM binding z-score": 2.93},
      {"sequence": "GCTCGGAGGAAAAGGTCAGAGCTTTGTCCGTAGA", "PBM binding z-score": 2.22},
      {"sequence": "ATACCAAGGTGATCGTGAGGTCGTAGATACTAAC", "PBM binding z-score": 3.54},
      {"sequence": "CCGAGTAGGTTATGTGGCATTCAGGCAACGGTGA", "PBM binding z-score": 0.162},
      {"sequence": "CGTAGTTGGTCAAGGTCACACACGCTATAGGTAC", "PBM binding z-score": 4.05},
      {"sequence": "CCTTACGGGTCACTGACAGGTTATAGTATTTGGA", "PBM binding z-score": 3.04},
      {"sequence": "ATATGTAGGTAAGCTGGGGTCATTCAGACTAGGC", "PBM binding z-score": 4.65},
      {"sequence": "TCGAGTAGCTTAGTCGGGGCATTCAGCCAACATA", "PBM binding z-score": -0.289},
      {"sequence": "ATCTCTAGGTAACCTAGTTCAGTGAATGCCGAAC", "PBM binding z-score": 1.61},
      {"sequence": "TCATATAGGTAAAAAGGTGAAAGTCCGTAAGTTA", "PBM binding z-score": 1.55},
      {"sequence": "CCTACTGGGCCAAGGTCATTGATCAGTCAAAGCA", "PBM binding z-score": 3.49},
      {"sequence": "TAGCCTAGGTCATGCGGGCCAGTACAGTGTCGGC", "PBM binding z-score": 3.06},
      {"sequence": "AGAACGAGGGCAATGAGTTGATAGGACGGGTGGC", "PBM binding z-score": 0.954},
      {"sequence": "GATACAGGGTCAAGGCCAGAGTCCGCGTATTGAT", "PBM binding z-score": 3.52},
      {"sequence": "TCTTGTAGAGCAAGCAGGTTAAGAAAGCCTGAGT", "PBM binding z-score": -0.2},
      {"sequence": "ACAAACAGGTGATGAAGGTAACTCAGGCTATCAT", "PBM binding z-score": 1.19},
      {"sequence": "GTACCCAGGTGAATAGGTCGTTGATGAGTAGGCG", "PBM binding z-score": 1.31},
      {"sequence": "TCTGCTAGGTCGACGATGGTCAGCTAATCTGCTA", "PBM binding z-score": 0.669},
      {"sequence": "ATCTCTAGGTAAATATAGTTCAGTGAATGCAAAT", "PBM binding z-score": 1.05},
      {"sequence": "CAAACTAGGTCATGGTCAAAGTCGGTTTGTGCCA", "PBM binding z-score": 3.04},
      {"sequence": "CAAACTAGGCCAAAGGTCAAAGTCGAGCCAACCA", "PBM binding z-score": 3.93},
      {"sequence": "ATCTCTAGGTAATAGTTCAGTGAATCCCGAGGAT", "PBM binding z-score": 0.745},
      {"sequence": "CCTGCTAGGTCATGGTCAGCTACTCTACAGTATG", "PBM binding z-score": 2.76},
      {"sequence": "TAGCCTAGGTCATGGGCCGGTATACCACGCGAAC", "PBM binding z-score": 3.15},
      {"sequence": "TAGCCTAGGTCAGTTCGGGCCAGTATACGCTATA", "PBM binding z-score": 4.04},
      {"sequence": "GTAACGAGGGCATTCGAGTTGATAGCATGGCGAT", "PBM binding z-score": 3.18},
      {"sequence": "TGTCAAAGTTCAAAGGTAACATAAGTATCCACAC", "PBM binding z-score": 3.53},
      {"sequence": "ACTAGCAGGCCAAGGGTCCCTCAAGATTAGTCCG", "PBM binding z-score": -0.255},
      {"sequence": "CCTTGTTGGTCAAGGTCACACACGCTATAGGTAC", "PBM binding z-score": 4.31},
      {"sequence": "AGTCAAAGTTCATCTACGTAACGTAAGATATGCT", "PBM binding z-score": 1.88},
      {"sequence": "GCATATAGGTAATACAAGGTGAAAGGCCGATTGT", "PBM binding z-score": 4.07},
      {"sequence": "ACAGACAGGTGAGTGAAGGTAACTCTGCTGGACG", "PBM binding z-score": 1.52},
      {"sequence": "TCTTGTAGATCAGCATGTTAAGAAAGCTGGCCAA", "PBM binding z-score": -0.548},
      {"sequence": "CTAGACAGGTGAGAAGGTAACTCAGCCTCGATTA", "PBM binding z-score": 0.0525},
      {"sequence": "GCTGCTAGGTCAGGTTGGTCATCTAACGGGTACG", "PBM binding z-score": 1.94},
      {"sequence": "GCGACTGGGGCAAAGCAGGTTACGATAAGGTTGG", "PBM binding z-score": 2.97},
      {"sequence": "TCGAGTAGGTTACCAATGGGGCAGTCAGCTTTCT", "PBM binding z-score": -0.0981},
      {"sequence": "CAAACTAGGTCACCGGAAGGTCAAACTCCGCATG", "PBM binding z-score": 4.6}
    ]}
  ]
}
